Data reported in the supplement of paper PMC11417369.
± gives the standard deviation of the averaged measurements. Whole data set: some 25,000 sequences, median “ln(normalized median fluorescence intensity)” near 7.9, cut for the highest 2% near 11. What follows is part of a selection rich in the highest values, with near analogues and random picks from the rest.

test system: PfAP2-I AP2 domain 3 (GST-tagged); experiment: gcPBM binding intensity (ln(normalized median fluorescence intensity)); higher = stronger DNA binding
Outline: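 Plasmodium falciparum DNA-binding domains carrying a GST tag were expressed in E. coli and applied for 1 h, at about 25 μg on average, to an Agilent 4 × 180k array. The array held primer-extended double-stranded 36-bp intergenic genomic probes together with negative controls, and binding took place in 1× PBS with 1% milk, 0.2 mg/ml BSA, 0.5% salmon testes DNA and 0.03% Triton X-100. An Alexa488 anti-GST antibody detected bound protein, and the array was scanned at 488 nm. Binding intensity is taken as the highest Masliner-normalised natural-log median intensity across replicate spots of either probe orientation.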

Sequence	gcPBM binding intensity (ln)
TTTATTTATTAATACACACACACACCCCCACAAAAT [CACACA_site240]	9.96 ± 0.2
GAATATGTAAAGAAAGGTACACATGAAAATATGTGT [XGTACX_site446]	7.71 ± 0.66
TATGTACACCCATATACACACCTCTATAATATATAT [CACACA_site4563]	8.38 ± 0.18
ATTATCCATCAAAAGGTGCAAATTTTTAATTATAAA [GTGCAC_site9932]	10.5 ± 0.49
AAGAAATTTATTTATTGTACAATATATAATTTGTTT [XGTACX_site2478]	7.59 ± 0.38
ATATATATATAGTACGCACACATAGTTGTACATTAA [CACACA_site2787]	9.21 ± 0.13
TTTTTTGAATTTAAAAGTACAGGCTTTTACCAAATA [XGTACX_site1356]	7.7 ± 0.45
AAATAGTTGTTAAAGGTGCACAATATGGATATAAGA	11.5 ± 0.38
TATATATATTTATGCACACAAAATATATTATAGAAT [CACACA_site3740]	9.99 ± 0.4
TATATATATATATAGGTGCAATATTGAAAAAATATC [GTGCAC_site9535]	11.3 ± 0.47
AATAATCTATATTGTACACACAAAATGGGAAAAAAA [CACACA_site6969]	8.11 ± 0.73
TAATCATAAAAAAATACACACATATAAAATATAGAT [CACACA_site7020]	7.51 ± 0.63
CTATTTTAATATTTTACACACCATGTAAAATATATA [CACACA_site5732]	7.97 ± 0.28
AAAAATAAAAAAAAATTAAAATATATATATTTTGTT [TGCATGCA_negctrl_site102]	7.49 ± 0.67
ATTTTTTAAAATATTTGTACATATATAATGCATATA [XGTACX_site7026]	8.17 ± 0.17
TCATTTTAATTAAAAGTGCAAAAAATAATATAACTA [GTGCAC_site9968]	9.9 ± 0.18
AATCATTTATTGATGGTGCAATATACCATCTAATGA [GTGCAC_site9440]	11.4 ± 0.76
TATATATAAATATATACACACATGAAAATAAATAAA [CACACA_site2514]	7.67 ± 0.45
AAATTTAAAAATAAAGAACACACATATGTAAAATAT [CACACA_site9252]	7.91 ± 0.76
ATATATATATAGTGCACACTTAAGAATATAAAGAGG [CACACA_site1151]	11.5 ± 0.3
ATTATAATGGTAAAGTGTACAAATTTTTATTACACC [XGTACX_site5274]	8.49 ± 0.092
AATTTATTTTTAAAAAGTACATACTTAAGAAAACGA [XGTACX_site3660]	8.12 ± 0.29
ATTTTTTTTTTTTTATGTACATATAGGTGCAAATCA [XGTACX_site6748]	11.3 ± 1

Sequence	gcPBM binding intensity (ln)
TTTTGATATAAATATTAGATTAATAAATAAAAAAAT [CACACA_negctrl_site1635]	7.8 ± 0.39
TTTATATTTATGTAGGTGCATTTGTTTACAACATAT [GTGCAC_site9511]	10.8 ± 0.71
GAAAAATTAAAAATAACACACACATATATATATTTA [CACACA_site8896]	7.56 ± 0.4
AAAAGCACCGTTCGTTGTACACTGAAACACTTTTGT [XGTACX_site199]	8.2 ± 0.76
CATATTCCCCCCCACACACACACACCCATACATACC [CACACA_site2303]	11.2 ± 0.44
AAAATAAAATTAGTTGCATGCAACTTAAACAGAAAT [TGCATGCA_site860]	8.14 ± 0.63
TATGTGTGACAAAATTGTACGGTCTCTTTATTTTGT [XGTACX_site2679]	7.72 ± 0.54
ACAAAAAAAATAAGCACACATATATATATATATATA [CACACA_site816]	9.38 ± 0.36
TTTATATTCTTAAGTGTGCACTATATATATATATAT [GTGCAC_site9719]	11.2 ± 0.23
TAATTATGCCAACACACACACACACCCAACTAAAAA [CACACA_site8823]	8.22 ± 0.25
TTATATGCATAAAAACGTACAAAAATGTATTCATGT [XGTACX_site2215]	8.06 ± 0.52
TTTTCATTCTTTTCCTTTGATTTACAATAGTATATT [GTGCAC_negctrl_site687]	7.72 ± 0.79
TAATTAGATTATTTTTGTACATATTATTATAGGTTA [XGTACX_site2077]	7.59 ± 0.26
ATGGCATAAATATATGCACACACAAAAAAAAAAAAA [CACACA_site7902]	8.98 ± 0.11
ATATATATATATATATGTACTAATTAATATTTCGAG [XGTACX_site580]	9.45 ± 0.49
TTTCTTTTTTTTTAATGTACTTTTTTTATAAAAGGT [XGTACX_site5688]	7.99 ± 0.23
ATGAATAAATGAACATGTACATATATATATATATTA [XGTACX_site5005]	7.76 ± 0.47
AATAATAAAAATATTGTGCACTTGTATATTTATTAT [GTGCAC_site9963]	11 ± 0.11
CCTTTTTCTACTTTCTCACACATATTAAGAATTATA [CACACA_site5621]	8.29 ± 0.51
TTTTTAAAATATTTAACACACAATTATAATGCATAA [CACACA_site3932]	8.885 ± 0.035
GATAATGAATGATGCACACTAAAAATATTCTACAAC [CACACA_site3622]	8.66 ± 0.16
AAAATATAATATAATGCACACATAAAACAAAAAAAA [CACACA_site8989]	10.7 ± 0.67
